The values below come from PubChem BioAssay (EPA / NIEHS).

A word on the AC50: it is the concentration at which the activity in the assay is half-maximal.

Conditions in all cases: mRNA level, 48 h; actives raise or lower the signal
Read-out in assay [1]: Early growth response protein 1 (EGR1) transcription factor, EGR1 (gene 1958)
Kind of assay: LTEA_HepaRG_EGR1: Life Technologies and Expression Analysis (LTEA) Assay for Early growth response protein 1 (EGR1) transcription factor using HepaRG (AID 2283490). The method in brief: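 Read-out is EGR1 mRNA level by qRT-PCR, normalized to three housekeeping genes and analysed for gain or loss of signal against 0.5% DMSO. Source cells: human HepaRG, treated 48 h at up to 100 uM in half-log dilutions.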

Read-out in assay [2]: Ezrin (EZR), EZR (gene 7430)
As to the kind of experiment: LTEA_HepaRG_EZR: Life Technologies and Expression Analysis (LTEA) Assay for Ezrin (EZR) using HepaRG (AID 2283491). The method in brief:
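HepaRG, 48 h chemical exposure, 8-pt half-log series from 100 uM, 0.5% DMSO vehicle, duplicates. Read-out: EZR mRNA by TaqMan qRT-PCR (Fluidigm array), housekeeping-normalized; bidirectional curve fit vs DMSO baseline.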

Read-out in assay [3]: Cytochrome P450 3A7 (Homo sapiens) (UniProt P24462)
Kind of assay: LTEA_HepaRG_CYP3A7: Life Technologies and Expression Analysis (LTEA) Assay for CYP3A7 using HepaRG (AID 2283492). Put shortly:
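Differentiated HepaRG cells in serum-free induction medium exposed 48 h in duplicate to 8-point half-log series from 100 uM top in 0.5% DMSO. CYP3A7 mRNA by qRT-PCR, normalized to ACTB/GAPDH/POLR2A, bidirectional fit versus DMSO.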

Read-out in the next assay: CYP3A5 (gene 1577)
As to the kind of experiment: LTEA_HepaRG_CYP3A5: Life Technologies and Expression Analysis (LTEA) Assay for CYP3A5 using HepaRG (AID 2283493). Put shortly: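 HepaRG plated 48 h, switched to serum-free induction medium, chemicals added 48 h (max 100 uM, half-log, 0.5% DMSO). RNA isolated; CYP3A5 by TaqMan qRT-PCR. Gain/loss vs DMSO.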

Read-out in assay [4]: Fatty Acid-Binding Protein 1 (FABP1), FABP1 (gene 2168)
Kind of assay: LTEA_HepaRG_FABP1: Life Technologies and Expression Analysis (LTEA) Assay for Fatty Acid-Binding Protein 1 (FABP1) using HepaRG (AID 2283494). The method in brief:
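HepaRG, 48 h post-plating switched to serum-free induction medium, then dosed 48 h (duplicate, 8 pts, ≤100 uM, 0.5% DMSO). RNA → Fluidigm TaqMan qRT-PCR, FABP1 normed to ACTB/GAPDH/POLR2A. Bidirectional curve fit vs DMSO.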

Read-out in assay [5]: Cytochrome P450 4A22 (Homo sapiens) (UniProt Q5TCH4)
Kind of assay: LTEA_HepaRG_CYP4A22: Life Technologies and Expression Analysis (LTEA) Assay for Cytochrome P450 4A22 (CYP4A22) using HepaRG (AID 2283495). The method in brief: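 Differentiated HepaRG cells in serum-free induction medium exposed 48 h in duplicate to eight half-log concentrations up to 100 uM in 0.5% DMSO. CYP4A22 mRNA quantified by TaqMan qRT-PCR, normalized to ACTB, GAPDH and POLR2A; bidirectional fit versus DMSO.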

Read-out in assay [6]: Cytochrome P450 7A1 (Homo sapiens) (UniProt P22680)
As to the kind of experiment: LTEA_HepaRG_CYP7A1: Life Technologies and Expression Analysis (LTEA) Assay for Cytochrome P450 7A1 (CYP7A1) using HepaRG (AID 2283496). The method in brief:
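HepaRG cells plated 48 h, then switched to serum-free induction medium and exposed in duplicate for 48 h to 8-point half-log series from 100 uM in 0.5% DMSO. CYP7A1 mRNA by qRT-PCR (TaqMan), normalized to ACTB/GAPDH/POLR2A; bidirectional fit versus DMSO.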

Read-out in assay [7]: Glutathione S-Transferase (GSTA2), GSTA2 (gene 2939)
Kind of assay: LTEA_HepaRG_GSTA2: Life Technologies and Expression Analysis (LTEA) Assay for Glutathione S-Transferase (GSTA2) using HepaRG (AID 2283497). Put shortly:
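HepaRG, 48 h dosing, 8-pt half-log CRC from 100 uM, 0.5% DMSO vehicle, n=2; RNA → Fluidigm TaqMan qRT-PCR; GSTA2 vs ACTB/GAPDH/POLR2A; gain/loss fit vs DMSO.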

Read-out in assay [8]: Glutamate-cysteine ligase catalytic (GCLC), GCLC (gene 2729)
As to the kind of experiment: LTEA_HepaRG_GCLC: Life Technologies and Expression Analysis (LTEA) Assay for Glutamate-cysteine ligase catalytic (GCLC) using HepaRG (AID 2283498). Put shortly: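 Read-out is GCLC transcript level by Fluidigm-based TaqMan qRT-PCR, normalized to three housekeeping genes and fitted in both directions relative to 0.5% DMSO. Human HepaRG cells received chemicals for 48 h, up to 100 uM.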

Read-out in assay [9]: growth arrest and DNA damage 45 (GADD45G), GADD45G (gene 10912)
Kind of assay: LTEA_HepaRG_GADD45G: Life Technologies and Expression Analysis (LTEA) Assay for growth arrest and DNA damage 45 (GADD45G) using HepaRG (AID 2283499). The method in brief:
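Differentiated human HepaRG cells, 48 h post-plating, exposed 48 h in serum-free induction medium to 8 half-log concentrations (top 100 uM, 0.5% DMSO) in duplicate. GADD45G mRNA measured by Fluidigm TaqMan qRT-PCR, normalized to ACTB, GAPDH, POLR2A; bidirectional fit versus DMSO.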

Read-out in assay [10]: Glutamate-cysteine ligase regulatory (GCLM), GCLM (gene 2730)
As to the kind of experiment: LTEA_HepaRG_GCLM: Life Technologies and Expression Analysis (LTEA) Assay for Glutamate-cysteine ligase regulatory (GCLM) using HepaRG (AID 2283500). The method in brief: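 Cells were plated, cultured 48 h, switched to serum-free induction medium, then dosed in duplicate for 48 h at eight half-log concentrations up to 100 uM. RNA was then profiled by qRT-PCR; gain or loss versus DMSO was fitted.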

Read-out in assay [11]: Glutathione S-transferase M3 (GSTM3), GSTM3 (gene 2947)
Kind of assay: LTEA_HepaRG_GSTM3: Life Technologies and Expression Analysis (LTEA) Assay for Glutathione S-transferase M3 (GSTM3) using HepaRG (AID 2283501). The method in brief:
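Differentiated human HepaRG cells were exposed in duplicate for 48 h in serum-free induction medium, 8 points from 100 uM top in half-log steps, 0.5% DMSO. GSTM3 mRNA was measured by TaqMan qRT-PCR, normalized to ACTB, GAPDH and POLR2A; bidirectional fit versus DMSO.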

Read-out in assay [12]: Heat shock 70 kDa protein 1 (HSPA1A), gene 3303
As to the kind of experiment: LTEA_HepaRG_HSPA1A: Life Technologies and Expression Analysis (LTEA) Assay for Heat shock 70 kDa protein 1 (HSPA1A) using HepaRG (AID 2283502). Put shortly: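 Readout is HSPA1A transcript level by microfluidic qRT-PCR, normalized to three housekeeping genes and analysed for gain or loss of signal relative to 0.5% DMSO. Human HepaRG cultures received test chemicals for 48 h at up to 100 uM.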

Read-out in assay [13]: Hypoxia-inducible factor 1-alpha (Homo sapiens) (UniProt Q16665)
As to the kind of experiment: LTEA_HepaRG_HIF1A: Life Technologies and Expression Analysis (LTEA) Assay for Hypoxia-inducible factor 1 (HIF1A) Trancription factor using HepaRG (AID 2283503). The method in brief:
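Differentiated HepaRG cells in serum-free induction medium exposed 48 h, in duplicate, to 8-point half-log series from 100 uM in 0.5% DMSO. HIF1A mRNA measured by TaqMan qRT-PCR, normalized to ACTB/GAPDH/POLR2A, fitted bidirectionally versus DMSO.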

Read-out in assay [14]: 3-Hydroxy-3-Methylglutaryl-CoA Synthase 2 (HMGCS2), HMGCS2 (gene 3158)
Kind of assay: LTEA_HepaRG_HMGCS2: Life Technologies and Expression Analysis (LTEA) Assay for 3-Hydroxy-3-Methylglutaryl-CoA Synthase 2 (HMGCS2) using HepaRG (AID 2283504). Put shortly:
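Human HepaRG cells in serum-free induction medium were exposed in duplicate for 48 h to 8-point half-log series from 100 uM top in 0.5% DMSO. HMGCS2 mRNA measured by TaqMan qRT-PCR, normalised to ACTB, GAPDH, POLR2A; bidirectional fit versus DMSO.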

Read-out in the next assay: HGF (gene 3082)
As to the kind of experiment: LTEA_HepaRG_HGF: Life Technologies and Expression Analysis (LTEA) Assay for Hepatocyte Growth Facto (HGF) using HepaRG (AID 2283505). The method in brief:
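Differentiated HepaRG cells in serum-free induction medium exposed 48 h in duplicate, 8 half-log concentrations from 100 uM in 0.5% DMSO. HGF mRNA by qRT-PCR, normalised to ACTB, GAPDH, POLR2A; bidirectional fitting.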

Read-out in assay [15]: Insulin Like Growth Factor 1 (IGF1), IGF1 (gene 3479)
Kind of assay: LTEA_HepaRG_IGF1: Life Technologies and Expression Analysis (LTEA) Assay for Insulin Like Growth Factor 1 (IGF1) using HepaRG (AID 2283506). Put shortly: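 HepaRG, plated 48 h, then switched to serum-free induction media; test chemical 8-pt half-log from 100 uM (0.5% DMSO), duplicate, 48 h. Lysis in RLT, TaqMan qRT-PCR, norm. ACTB/GAPDH/POLR2A. Bidirectional fit vs DMSO.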

Read-out in assay [16]: Intercellular Adhesion Molecule 1 (ICAM1), ICAM1 (gene 3383)
Kind of assay: LTEA_HepaRG_ICAM1: Life Technologies and Expression Analysis (LTEA) Assay for Intercellular Adhesion Molecule 1 (ICAM1) using HepaRG (AID 2283507). Put shortly:
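Differentiated human HepaRG cells in serum-free induction medium exposed 48 h in duplicate to 8 half-log concentrations (top 100 uM, 0.5% DMSO). ICAM1 mRNA quantified by TaqMan qRT-PCR, normalized to ACTB, GAPDH and POLR2A; bidirectional fitting versus DMSO.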

Read-out in assay [17]: Insulin-like growth factor-binding protein 1 (IGFBP1), IGFBP1 (gene 3484)
As to the kind of experiment: LTEA_HepaRG_IGFBP1: Life Technologies and Expression Analysis (LTEA) Assay for Insulin-like growth factor-binding protein 1 (IGFBP1) using HepaRG (AID 2283508). The method in brief:
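HepaRG cells, plated 48 h then switched to serum-free induction medium, exposed in duplicate for 48 h to 8-point half-log series from 100 uM in 0.5% DMSO. mRNA measured by qRT-PCR, normalized to ACTB/GAPDH/POLR2A; bidirectional fit versus DMSO.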

Read-out in assay [18]: Interleukin 6 (IL6), IL6 (gene 3569)
Kind of assay: LTEA_HepaRG_IL6: Life Technologies and Expression Analysis (LTEA) Assay for Interleukin 6 (IL6) using HepaRG (AID 2283509). Put shortly:
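HepaRG, ~100,000 cells/well, 48 h pre-culture; serum-free induction medium; cmpd 8-pt half-log from 100 uM, 0.5% DMSO, duplicate, 48 h. Lysis in RLT, TaqMan qRT-PCR; gain or loss vs DMSO.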

Calls of active or inactive are those of the source. The calls were made as follows: active = hit-call score of the fitted dose curve at least 0.9, where 1 is the maximum; inactive = score below 0.9.

Chain of Cytochrome P450 3A7 (Homo sapiens) (P24462 whole entry, looked up): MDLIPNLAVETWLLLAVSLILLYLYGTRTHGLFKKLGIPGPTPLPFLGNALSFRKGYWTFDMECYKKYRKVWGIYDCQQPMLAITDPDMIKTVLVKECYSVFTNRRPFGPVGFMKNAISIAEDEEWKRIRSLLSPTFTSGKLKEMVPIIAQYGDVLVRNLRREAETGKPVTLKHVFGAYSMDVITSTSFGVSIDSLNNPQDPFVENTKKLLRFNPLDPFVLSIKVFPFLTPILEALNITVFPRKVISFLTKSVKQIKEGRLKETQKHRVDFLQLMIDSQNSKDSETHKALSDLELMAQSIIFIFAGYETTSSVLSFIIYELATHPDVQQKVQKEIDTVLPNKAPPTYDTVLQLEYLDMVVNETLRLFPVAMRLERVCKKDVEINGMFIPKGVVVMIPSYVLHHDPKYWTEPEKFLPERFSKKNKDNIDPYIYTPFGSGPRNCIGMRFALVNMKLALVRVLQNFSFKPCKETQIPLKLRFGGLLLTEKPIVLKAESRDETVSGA
Chain of Hypoxia-inducible factor 1-alpha (Homo sapiens) (Q16665 whole entry, looked up): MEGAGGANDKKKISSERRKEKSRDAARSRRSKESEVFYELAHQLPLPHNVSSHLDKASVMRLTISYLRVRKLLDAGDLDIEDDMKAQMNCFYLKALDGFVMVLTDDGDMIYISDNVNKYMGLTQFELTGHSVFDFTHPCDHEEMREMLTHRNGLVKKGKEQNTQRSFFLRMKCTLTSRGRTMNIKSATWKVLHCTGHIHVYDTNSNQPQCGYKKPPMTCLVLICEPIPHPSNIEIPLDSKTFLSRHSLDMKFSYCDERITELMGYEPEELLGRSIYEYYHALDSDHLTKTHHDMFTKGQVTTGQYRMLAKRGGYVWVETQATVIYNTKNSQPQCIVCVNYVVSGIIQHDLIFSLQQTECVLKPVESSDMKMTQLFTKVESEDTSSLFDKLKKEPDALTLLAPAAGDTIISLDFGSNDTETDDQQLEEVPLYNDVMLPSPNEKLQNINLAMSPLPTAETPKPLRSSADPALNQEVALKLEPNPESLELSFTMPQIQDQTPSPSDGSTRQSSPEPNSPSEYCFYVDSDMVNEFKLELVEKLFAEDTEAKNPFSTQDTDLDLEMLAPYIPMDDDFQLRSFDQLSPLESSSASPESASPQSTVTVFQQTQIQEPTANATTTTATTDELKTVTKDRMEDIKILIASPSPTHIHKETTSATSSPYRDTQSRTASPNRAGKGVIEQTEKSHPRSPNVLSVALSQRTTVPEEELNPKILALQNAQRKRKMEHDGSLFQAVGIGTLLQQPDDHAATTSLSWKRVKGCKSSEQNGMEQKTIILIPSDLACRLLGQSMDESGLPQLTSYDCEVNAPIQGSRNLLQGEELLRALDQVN

Regarding `OC(c1ccc(Cl)cc1)(c1ccc(Cl)cc1)C(Cl)(Cl)Cl`, the compound was called inactive in [1], in assay [2], in assay [5], in assay [8], in [10] and in assay [13]. Further, in the assay with HGF (gene 3082), the result was inactive. The half-maximal activity concentration (AC50) in assay [3] was 83.5 µM (active); with CYP3A5 (gene 1577), 50 µM (active); in assay [4], 63.2 µM (active); in assay [6], 75.9 µM (active); in [7], 77.3 µM (active); in [9] it was 87.7 µM (active). In addition, the AC50 in assay [11] is 81.2 µM (active); in assay [12], 89.3 µM (active); in assay [14], 80.1 µM (active); in [15], 50 µM (active); in assay [16], 77.6 µM (active); in assay [17] it was 73.6 µM (active). Besides, the concentration at half-maximal activity (AC50) in assay [18] was 76.6 µM (active).
Regarding `COP(=O)(OC)O/C(C)=C/C(=O)N(C)C`, the result (in assay [1]; in assay [2]; in assay [3]; with CYP3A5 (gene 1577); in [4]; in assay [5]) was inactive. Further, the call in assay [6], in assay [7], in assay [8], in [9], in assay [10] and in assay [11] was inactive. The compound was classed as inactive (in assay [12]; in assay [13]; in assay [14]; with HGF (gene 3082); in assay [15]; in assay [16]). Besides, the compound was classed as inactive in [17] and in assay [18].
For the compound `CC(C)Nc1nc(Cl)nc(NC(C)C)n1`, the compound was classed as inactive (in assay [1]; in [2]; with CYP3A5 (gene 1577); in [5]; in [7]; in [8]). Moreover, the compound was classed as inactive (in assay [9]; in assay [10]; in assay [11]; in assay [12]; in [13]; in the assay with HGF (gene 3082)). For the same compound, the result in assay [15], in assay [16], in assay [17] and in assay [18] was inactive. For the same compound, the concentration at half-maximal activity (AC50) in [3] was 2.51 µM (active); in [4], 19.2 µM (active); in assay [6], 50 µM (active); in [14], 23.6 µM (active).
